ULK1 inh – human ULK1 kinase inhibition, primary screen | 30,000 compounds, 1.9% hits | inhibition, % at 5.96 µM | AlphaScreen Atg13 phosphorylation by ULK1, luminescence | O75385; in the data active means inhibition above about 43%;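 further: 0% = median of compound wells and 100% = no enzyme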
ASK1 primary – inhibitors of human ASK1 kinase | Q99683 | AlphaScreen MKK6 phosphorylation by ASK1, luminescence | inhibition, % at 7.44 µM | 22,000 compounds, 0.99% hits | AID 1159602; in the data active means inhibition above about 35%;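 further: 0% = median of compound wells and 100% = no enzyme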
* hit, by the source's call; x = no result given. Shown are actives, neighbours in structure and some others; about 2.5% of the full set was active somewhere.

SMILES	ULK1 inh	ASK1 primary
CCCCC1(C(=O)OCC)CC(SC(=N)N)OC1=O (stereo not drawn)	-5.5	x
COc1cc(Nc2nc(N3CCN(c4ccccn4)CC3)nc3c2ncn3Cc2ccc(C(F)(F)F)cc2)cc(OC)c1OC	-16.4	27.2
c1nc2nc(Nc3ccc(N4CCOCC4)cc3)nc(NC3CC3)c2[nH]1	56.3*	-12.4
C#CCN1CCN(c2c(F)cccc2NC(=O)c2ccc(Br)o2)CC1	-6.8	7.5
CCS(=O)(=O)Nc1ccc(-c2ccnc(Nc3ccc(S(N)(=O)=O)cc3)n2)cc1	60.0*	-7.8
CC(C)n1cnc2c(Nc3ccccc3)nc(-c3ccc(C(N)=O)cc3)nc21	67.8*	6.9
CC(=O)Oc1c(C)c(C)c2c(c1C)CCC(C)(CCCC(C)CCCC(C)CCCC(C)C)O2 (stereo not drawn)	2.3	x
COc1ccc(-c2cccc(C(=O)NC3CCN(Cc4ccccc4)CC3)n2)cc1	-13.5	-11.9
Cc1nc2cc(-c3ccnc(Nc4cccc(C(=O)NC(C)C)c4)n3)ccc2c(=O)n1C1CC1	9.2	-2.0
CN(C)Cc1cnc(Nc2ccc(N3CCOCC3)cc2)cc1Nc1ccccc1C#N	5.4	12.8
CN(C#N)c1nc(Cl)nc(Nc2ccc(Cl)cc2)n1	21.5	x
O=C(Nc1ccc(N2CCOCC2)cc1)c1cnc(Nc2ccccn2)s1	42.6	-9.0
O=C(O)c1c(Cl)c(Cl)c(Cl)c(Cl)c1-c1c2cc(I)c(=O)c(I)c-2oc2c(I)c(O)c(I)cc12	44.6*	x
CC[C@@H](C(=O)[C@@H](C)[C@@H](O)[C@H](C)CCc1ccc(C)c(O)c1C(=O)O)[C@H]1O[C@](CC)([C@H]2CC[C@](O)(CC)[C@H](C)O2)C[C@@H]1C	69.8*	x
O=S(=O)(NCCc1csc(-c2cccc(F)c2)n1)c1ccc2ccccc2c1	-13.3	x
Cc1cnc(-c2ccc(C(=O)N3CCN(C)CC3)cc2)nc1Nc1ccc(N2CCOCC2)cc1	-14.1	-9.1
COc1cc2c(cnn2-c2cccc(C(=O)NCCN3CCOCC3)c2)cc1Nc1ccccc1	-18.1	-2.8
CNC(=O)c1cc(F)c(F)cc1Nc1cc(Nc2ccc3c(c2)CC(=O)N3)ncc1C(F)(F)F	30.0	8.9
c1ccc(Nc2nc(Nc3ccc(-n4ccnc4)cc3)nc3nc[nH]c23)cc1	23.5	-9.0
COc1cc(-c2cn[nH]c2)cc2c(=O)[nH]c(C3COc4ccccc4O3)nc12 (stereo not drawn)	6.6	15.1
c1cn(-c2ccc(Nc3nc(NC4CC4)c4ncn(-c5ccsc5)c4n3)cc2)cn1	52.8*	14.2
O=C(c1cccc(Nc2nccc(-c3ccc4nc(C5CC5)[nH]c(=O)c4c3)n2)c1)N1CCCC1	80.3*	-25.9
Cc1ncn(-c2ccc(Nc3ncc4cccc(-c5ccn(C)n5)c4n3)cc2)n1	88.6*	-74.2
Cc1nc(C)n(-c2ccc(Nc3nccc(-c4cc(-n5cncn5)cc(-n5cncn5)c4)n3)cc2)n1	16.9	9.7
CN1CC[C@H](Oc2cc(-c3cn[nH]c3)ccc2NC(=O)N(Cc2ccccc2)C2CC2)C1	-2.1	-4.8
SMILES	ULK1 inh	ASK1 primary
Cc1ncn(-c2ccc(Nc3ncc4cccc(-c5ccnn5C)c4n3)cc2)n1	51.7*	-26.3
O=C(Cc1cn(-c2ccc(Oc3ccccc3)nn2)c2ccccc12)NCc1cccnc1	24.0	3.1
c1cc(Nc2ccc(N3CCOCC3)cc2)nc(-c2ccc(N3CCOCC3)nc2)n1	60.1*	7.7
CC(C)n1cnc2c(NCc3ccccc3)nc(Nc3nc4ccccc4n3C)nc21	-14.9	6.7
CNS(=O)(=O)c1ccccc1Nc1cc(Nc2ccc(N3CCOCC3)cc2OC)ncc1C(F)(F)F	90.8*	8.2
CCOc1nc2cccc(C(=O)OC(C)OC(=O)OC3CCCCC3)c2n1Cc1ccc(-c2ccccc2-c2nn[nH]n2)cc1 (stereo not drawn)	53.1*	x
Cc1nc(C)n(-c2ccc(Nc3nccc(-c4cccc(-n5ccnc5)c4)n3)cc2)n1	-91.8	-72.4
O=C1CCCN1CCCNc1nc(N2CCN(c3ccccn3)CC2)nc2c1ncn2-c1ccccc1	-9.5	5.1
Cc1nc(C)n(-c2ccc(Nc3ncc4ccc(-c5cn[nH]c5)cc4n3)cc2)n1	36.0	-41.1
COC(=O)C1CCN(C(=O)c2ccc(COc3cccc4c3OC(C)(C)C4)cc2)CC1	-2.5	x
Cc1cnc(-c2ccc(C(=O)NC3CC3)cc2)nc1NCCc1ccc(O)cc1	-3.1	-6.3
CNC(=O)c1cc(F)c(F)cc1Nc1cc(Nc2ccc(N3CCOCC3)cc2OC)ncc1C(F)(F)F	69.0*	7.5
Cc1ncn(-c2ccc(Nc3ncc4cccc(-c5ncco5)c4n3)cc2)n1	71.9*	-11.3
COc1cc(N2CCOCC2)ccc1Nc1cc(Nc2ccccn2)c(C(F)(F)F)cn1	38.8	24.6
Cc1cnc(-c2cccc(N)c2)nc1Nc1ccccc1	3.8	0.8
CCCc1nc(C(C)(C)O)c(C(=O)OCc2oc(=O)oc2C)n1Cc1ccc(-c2ccccc2-c2nn[nH]n2)cc1	-3.7	x
Cc1nn(C)c(C)c1-c1nc(NC2CC2)c2[nH]cnc2n1	0.1	-6.2
CCNc1ncc(C(=O)NCc2cccc(C(F)(F)F)c2)s1	-8.7	8.2
O=C(Cc1cn(-c2ccc(N3CCN(c4ccccn4)CC3)nn2)c2ccccc12)NCc1cccnc1	14.6	-1.4
Cc1cnc(Nc2ccc3ncccc3c2)nc1NCCCN1CCCC1=O	69.5*	-12.9
O=C(Nc1ccc2[nH]ncc2c1)C1CNCC1c1ccccc1 (stereo not drawn)	7.5	-2.5
CCN(CC)c1nc(NCc2ccccc2)nc(Nc2cc(OC)c(OC)c(OC)c2)n1	-17.1	3.0
Cc1cc(NCc2cccc(C(F)(F)F)c2)nc(Nc2cccnc2)n1	-8.6	-22.1
Cc1ncn(-c2ccc(Nc3ncc4cccc(-c5cnn(CCN6CCOCC6)c5)c4n3)cc2)n1	63.1*	-8.8
Cc1c(C)c2c(c(C)c1OC(=O)CCC(=O)O)CC[C@@](C)(CCC[C@H](C)CCC[C@H](C)CCCC(C)C)O2	73.5*	x
SMILES	ULK1 inh	ASK1 primary
O=C(O)c1ccccc1-c1c2cc(I)c(=O)c(I)c-2oc2c(I)c(O)c(I)cc12	26.0	x
c1ccc(OCCNc2nc(Nc3ccc4ncccc4c3)nc3c2ncn3-c2ccccc2)cc1	0.3	-26.6
CC(C)CCOc1cc(-c2cn[nH]c2)ccc1NC(=O)C1COc2ccccc2C1 (stereo not drawn)	11.6	8.0
Cc1ncn(-c2ccc(N(c3ncc4cccc(-c5cnn(C(C)C)c5)c4n3)C(C)C)cc2)n1	91.5*	-2.8
Cc1cc2c(NC3CCCN(C(=O)C(O)c4ccc(Br)cc4)C3)cccc2nn1 (stereo not drawn)	32.7	-22.0
Cc1ccc(-n2nc(C(C)(C)C)cc2N)cc1	-2.1	-5.5
O=C(Nc1ccc(N2CCOCC2)cc1)c1ccnc(NCc2ccc3c(c2)OCO3)c1	44.6*	-18.9
O=C(NCCOc1ccccc1)c1csc(N2CCC(N3CCOCC3)CC2)n1	8.6	-7.1
CN(C)c1ccc(O)c2c1C[C@H]1C[C@H]3[C@H](N(C)C)C(=O)C(C(N)=O)=C(O)[C@@]3(O)C(=O)C1=C2O	10.1	x
COc1ccc(-c2cncc(C(=O)NCc3nc4ccccc4[nH]3)c2)cn1	2.2	-5.2
Cc1ccc(-c2cccc3cnc(Nc4cccc(C(=O)N5CCOCC5)c4)nc23)cn1	63.9*	6.1
CCCNC(=O)Cc1cn(-c2ccc(Nc3ccncn3)nn2)c2ccccc12	13.7	-11.3
CN1CCN(c2ncn(-c3ccc(Nc4ncc(F)c(-c5cccc(N6CCOCC6)c5)n4)cc3)n2)CC1	-2.6	14.9
O=C1CCCN1CCn1cnc2c(NC3CCN(Cc4ccccc4)CC3)nc(Nc3cnccn3)nc21	21.2	-1.6
CCOc1ccc(Nc2nccc(-c3ccc(S(C)(=O)=O)cc3)n2)cc1	-2.6	4.3
O=C(Nc1ccc2[nH]ncc2c1)c1cccnc1O[C@H]1CCNC1	37.0	-21.9
COc1cc(N2CCOCC2)ccc1Nc1cc(Nc2ccc(F)cc2OC)c(C(F)(F)F)cn1	25.7	18.4
NC(CO)C(=O)NNCc1ccc(O)c(O)c1O (stereo not drawn)	64.9*	x
